Source: PubChem (several laboratories)
Sampled rows, rich in hits. Any-hit rate of the full collection: about 2.2%.
aSyn 5UTR inh: 5' untranslated region of α-synuclein, MLPCN primary screen | alpha-synuclein 5'UTR reporter, inhibitor activity | inhibition, % (tested at 7.5 µM) | 300,000 tested, 0.82% active | AID 1813; in the data active = inhibition above about 60%;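 note: H4 neuroglioblastoma cells stably carrying SNCA 5'UTR luciferase fusion; 0% = DMSO wells and 100% = positive control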
KLF5 inh: suppresses KLF5 promoter-driven expression | DLD-1 KLF5 promoter-luciferase reporter, luminescence | inhibition, % at 5 µM | 290,000 tested, 0.23% active;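 active = inhibition above a per-plate limit of that plate's mean compound inhibition plus 3 SD, cut at about 60% in these data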;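 note: 0% = DMSO wells and 100% = LY294002 at 200 µM; higher means less KLF5 promoter-driven luciferase light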
IEC-6 tox: counter-screen for KLF5 inhibitors: cytotoxicity in IEC-6 cells; IEC-6 cytotoxicity, luminescence viability; inhibition, % at 5 µM; 290,000 tested, 0.78% active; AID 1825; in the data active = inhibition above about 22%;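 note: 0% = plate median of test compound wells and 100% = cytotoxic reference compound wells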
BaF3 tox: counter-screen for JAK2V617F inhibitors: parental Ba/F3 viability inhibitors; inhibition, % at 5.6 µM; CellTiter-Glo ATP luminescence; 220,000 tested, 1.1% active;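 active = inhibition above a per-campaign cutoff, the mean inhibition of all tested compounds plus 3 SD, cut at about 27% in these data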;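 note: 0% = DMSO wells and 100% = JAK Inhibitor I control wells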
Ba/F3 V617F tox: reduce viability of Ba/F3 cells dependent on JAK2V617F. Ba/F3 EpoR-JAK2V617F viability, ATP luminescence. inhibition, % at 5.6 µM. 220,000 tested, 1.1% active;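 active = inhibition above the campaign mean plus 3 SD over all tested compounds, cut at about 24% in these data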;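 note: cytokine-independent growth of Ba/F3 cells driven by EpoR plus mutant JAK2; 0% = DMSO-treated cells and 100% = JAK inhibitor I control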
APP 5UTR inh: APP translation inhibition; SH-SY5Y APP 5'UTR-luciferase reporter, luminescence; inhibition, % at 2 µM; 190,000 tested, 0.82% active; AID 1285;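 active = inhibition above a set limit, derived from the sample mean plus 3 SD, cut at about 45% in these data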
* hit, by the source's call; . = not tested or not shown.

SMILES	aSyn 5UTR inh	KLF5 inh	IEC-6 tox	BaF3 tox	Ba/F3 V617F tox	APP 5UTR inh
O=[N+]([O-])c1ccc(O)c(/C=N/Nc2nc3ccccc3[nH]2)c1	47	24	4	5	-1	81*
COc1ccc(-c2nc(CN3CCN(c4cc(C)nc(C)c4)CC3)c(C)o2)c2ccccc12	68*	-34	-3	6	0	12
C/C(=N\NC(=O)c1cc(-c2cccc(OC(C)C)c2)nc2ccccc12)c1cccnc1	17	-28	-3	.	.	.
O=C(COC(=O)CN1C(=O)c2ccccc2C1=O)Nc1ccc(S(=O)(=O)N2CCCC2)cc1	-11	-19	1	2	-2	50*
CCN(CC)S(=O)(=O)c1ccc2c(c1)nc(SCn1nnc3ccccc3c1=O)n2CC	18	-33	-5	4	0	92*
COc1ccc(/C=N/Nc2nnc(C)n2N)cc1OC(C)=O	-8	-26	-7	.	.	.
Cc1cc(C(=O)N/N=C/c2cc(N=Nc3ccccc3)ccc2O)n[nH]1	66*	18	0	10	5	50*
COc1cc(CNCCN(C)C)c(Br)cc1OC1CCCC1	4	-16	-5	3	-2	14
Cc1c(Cl)cccc1-n1cnc(=O)c2ccccc21	13	.	.	.	.	.
Cc1ccc(Nc2nnc(C(C)(C)C)c(=O)n2N)cc1	16	-10	-8	5	-1	-12
CCCCCCC(=O)c1c(C)[nH]c(C(=O)OCC)c1C	-114	-38	8	41*	0	-18
COc1ccc(-c2cc(-c3ccc(C)cc3)n[nH]2)c(O)c1	-144	-255	-1	.	.	.
CCCCC(=O)OCC(=O)c1[nH]c(C)c(C(C)=O)c1C	-4	-5	4	18	2	2
Cc1nn(CC(=O)NNC(=O)c2ccccc2F)c([N+](=O)[O-])c1Br	18	-4	3	-1	3	.
Cc1cc(-c2nnc(SCC(=O)Nc3cccc(F)c3)n2N)n[nH]1	-5	-32	-3	.	.	.
CCCN(CCC)C(=O)C1CCN(c2cc(C)nc3c(-c4ccc(OC)c(OC)c4)c(C)nn23)CC1	2	-58	0	40*	0	-10
Cc1sc2nc(SCC(=O)NCc3cccs3)[nH]c(=O)c2c1C	-5	-30	-1	3	2	8
O=C(Nc1ccccc1)c1cn2ccccc2n1	51	-25	6	6	4	.
CC(=O)c1c(COC(=O)c2ccc(C)cc2)nc2ccccc2[n+]1[O-]	-1	-21	0	51*	-3	.
CCCCCCCCn1cnc2c(N)c(C)c(C)cc21	-24	-19	19	60*	76*	6
CCOc1ccccc1C1C2=C(COC2=O)Nc2cc3c(cc21)OCO3 (centres undefined)	117*	63*	91*	74*	83*	96*
CN(C)c1ccc(CNc2ccc3c(c2)ncn3C)cc1	-8	-4	6	33*	21	-3
Cc1ccc(-c2cc(C(=O)OCC(=O)N(C)c3c(N)n(Cc4ccccc4)c(=O)[nH]c3=O)c3ccccc3n2)o1	-26	.	.	.	.	.
O=C(NCC1OCCc2ccccc21)c1ccc(NC(=O)c2ccc(Cl)cc2)cc1 (centres undefined)	79*	-4	-2	6	-1	3
Cc1sc2ncnc(N3CCC(C)CC3)c2c1C	47	0	2	4	-1	-6
SMILES	aSyn 5UTR inh	KLF5 inh	IEC-6 tox	BaF3 tox	Ba/F3 V617F tox	APP 5UTR inh
O=C(N/N=C/c1sc2ccccc2c1O)c1ccccc1	82*	-18	4	6	-3	53*
O=C(C[N+]1(CC#Cc2ccccc2)CCCCC1)c1ccccc1	-23	-7	2	34*	25*	-12
Cc1ccc(NC(=S)N2CCC(NC(=O)c3ccc(F)cc3)CC2)cc1	4	-13	3	.	.	.
Nc1cc(Cl)ccc1N1CCCC1	-2	-31	-1	55*	42*	-4
CC(=O)Nc1ccc(NC(=S)NC(=O)/C=C/c2ccc(Cl)cc2)cc1	-75	8	1	-1	-3	8
Cc1ccc(CNC(=O)Cc2ccc(-n3cccc3)cc2)cc1	-3	-18	3	8	4	25
c1ccc2c(c1)CSc1ccccc1N2	104*	.	.	.	.	.
COc1ccc(CC(=O)Oc2ccc(C(C)C)cc2)cc1S(=O)(=O)N1CCOCC1	2	.	.	.	.	.
COc1ccc(/C=N/NC(=O)c2ccc3ccccc3c2)cc1OS(=O)(=O)c1ccc(NC(C)=O)cc1	-22	11	4	0	5	72*
COc1cccc(C(=O)CC(=O)C(=O)Nc2cc(OC)c(OC)c(OC)c2)c1	-4	3	-1	.	.	.
